MIN6 prolif – induces beta-cell replication in MIN6 cells; MIN6 cells proliferation, ATPlite luminescence, 48 h; cells starved in 0.2% serum; 100% = growth in 10% serum; proliferation, % at 10 µM; 330,000 compounds, 0.29% hits; AID 2380;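 active = compounds whose signal lies at least 3.5 SD above the mean of all wells on their plate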
H9c2 protect – myocardial damage modulation in H9c2 cells; protection from H2O2 cell death, % at 20 µM; H9c2 cardiomyocytes, H2O2 injury protection, ATPLite, 2 h; 360,000 compounds, 0.63% hits;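 active = compounds giving at least 50% protection of heart cells from peroxide-induced death in the single-dose screen, raw or plate-pattern-corrected value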
m-calpain inh – inhibitors of pig calpain II; 220,000 compounds, 0.37% hits; purified calpain II, fluorogenic peptide substrate, 30 min; inhibition, % at 16 µM;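 active = inhibition above about 50%, limit read from the data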
FAS TE block – inhibitors of human fatty acid synthase thioesterase domain. P49327. recombinant FAS-TE, OMFH fluorogenic substrate, fluorescence endpoint. inhibition, % at 15 µM. 360,000 compounds, 0.67% hits. AID 602261;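 active = compounds whose normalised, plate-corrected inhibition of enzyme fluorescence in the single-dose primary screen is 50% or more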
TAG inh – inhibitors of triacylglycerol accumulation; H9c2 cells, Nile Red lipid (TAG) fluorescence; cells loaded with 200 µM oleic acid; inhibition, % at 12.5 µM; 230,000 compounds, 0.66% hits; AID 651582;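 active = pattern-corrected inhibition of lipid staining of at least 50% with the nuclear-stain viability signal not falling by more than 50%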
aDG glyco act – increases alpha dystroglycan glycosylation. Pro5-aDG cells, alpha-DG glycosylation AlphaScreen (IIH6); 0% Pro5, 100% B10-LARGE cell signal. AID 624168. 360,000 compounds, 0.22% hits. activation, % at 10 µM;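 active = activation of at least 8% versus controls, or a plate z-score of at least 8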;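 also: Pro5 are CHO cells carrying HIG-tagged alpha-DG that lacks glycosylation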
FAS-TE conf – FAS thioesterase (human) inhibition, confirmation; shares compounds with FAS TE block; AID 624325; recombinant FAS-TE, OMFH fluorogenic substrate, fluorescence; inhibition, % at 15 µM; 2,300 compounds, 45% hits;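 active = compounds inhibiting the enzyme by at least 50% at 15 µM in any one of the replicates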
Numbers stand for hits; – = inactive; · = no result shown. Hits are enriched below; roughly 2.3% of the tested compounds scored in any of these assays.

SMILES | MIN6 prolif | H9c2 protect | m-calpain inh | FAS TE block | TAG inh | aDG glyco act | FAS-TE conf
O=C(COc1ccc(Cl)cc1)Nc1ccc(C(=O)O)cc1NC(=O)COc1ccc(Cl)cc1 | – | – | · | 51 | – | – | 66
CC(C)(C)NC(=O)NC(=O)COC(=O)C1CCN(S(=O)(=O)c2cccs2)CC1 | – | – | · | 52.6 | – | – | 46.2
COc1ccc(NC(=O)C(Sc2nnc(-c3ccncc3)n2-c2ccccc2C)c2ccccc2)cc1Cl (centres undefined) | – | – | – | 56 | · | – | –
O=C1CC(c2cccc([N+](=O)[O-])c2)c2c(ccc3ccccc23)N1 (centres undefined) | – | – | – | 55 | – | – | 49
COc1ccc(NC(=O)C2Cc3c(-c4ccccc4Oc4ccccc4)ccnc3O2)cc1 (centres undefined) | · | – | · | – | – | – | ·
CCn1cc(CN2CCC(C(=O)Nc3cccc(-c4cccc(F)c4)c3)CC2)cn1 | – | – | · | – | – | – | ·
CCC(CC)C(=O)Nc1ccc(-c2cn3cccnc3n2)cc1 | – | – | · | – | · | – | ·
CC(C)NC(=O)c1cc(C2CCCCN2C(=O)c2ccccc2)on1 (centres undefined) | · | – | · | – | – | – | ·
O=[N+]([O-])c1ccc2nc(NN=Cc3ccc(O)cc3)sc2c1 | · | – | · | – | – | – | ·
O=C(COC(=O)c1cc([N+](=O)[O-])ccc1N1CCOCC1)NCc1ccccc1 | · | – | · | 83 | – | – | 90
Cc1ccc(-n2[nH]c(C)c(/C=N/Nc3ccc([N+](=O)[O-])cc3[N+](=O)[O-])c2=O)cc1C | – | – | – | 55 | · | – | 41
O=C(CN1CCN(c2ncc(C(F)(F)F)cc2Cl)CC1)NCCNc1ncc(C(F)(F)F)cc1Cl | – | – | – | 62 | – | – | –
COc1ccc(N/N=C(\C=N\O)C(=O)c2ccc(OC)cc2)cc1 | – | – | – | – | – | – | ·
CC1CCCC(CC(N)=O)CC1 (centres undefined) | · | – | · | – | – | – | ·
Cc1cc(C)c(C#N)c(SCS(=O)Cc2ccc(Cl)cc2)n1 (centres undefined) | – | – | – | 69 | · | – | 71
O=C(NC(=S)Nc1cccc(C(F)(F)F)c1)c1ccc2nonc2c1 | – | – | – | 51 | – | – | –
O=C(/C=C/c1ccc(Cl)cc1Cl)N1CCN(c2ccc([N+](=O)[O-])c(N3CCOCC3)c2)CC1 | – | – | – | 65 | · | – | –
Cc1ccc(N2CC(C(=O)Nc3cc(C(F)(F)F)ccc3N3CCCC3)CC2=O)cc1 (centres undefined) | – | – | · | – | – | – | ·
C=CCNC(=S)Nc1c(N)n(C)c(=O)n(C)c1=O | – | – | – | – | – | – | ·
O=C(Nc1cccc([N+](=O)[O-])c1)Nc1ccc2c(c1)CCC2 | – | – | · | 53 | – | – | –
CC(C)(C)c1ccc(OCCC(=O)OCC(=O)NCc2ccccc2)cc1 | – | – | · | 65 | – | – | 67
COc1ccc(CNC(=O)C(c2ccncc2)N(C(=O)Cc2cccs2)c2ccccc2)cc1 (centres undefined) | · | – | – | – | – | – | ·
O=C(c1ccco1)N1CCN(CC(O)COc2ccc(Br)cc2)CC1 (centres undefined) | – | – | · | – | · | – | ·
COc1ccc([N+](=O)[O-])cc1NC(=O)C(C)OC(=O)CC1CCCC1 (centres undefined) | – | – | · | 79 | – | – | 61
O=c1c2ccccc2oc2cc(C#CC3(O)CCCCC3)ccc12 | – | – | · | 55 | – | – | –
SMILES | MIN6 prolif | H9c2 protect | m-calpain inh | FAS TE block | TAG inh | aDG glyco act | FAS-TE conf
COc1ccc(S(=O)(=O)N2CCN(C(=O)c3ccccc3Cc3ccccc3)CC2)cc1OC | · | – | · | – | – | – | ·
CC(C)(C)SCCNC(=O)c1ccc(Cl)c([N+](=O)[O-])c1 | – | – | – | 53 | · | – | 68
COc1ccc2c(c1OC)C(CC(C)=O)N1CCc3cc4c(cc3C1C2=O)OCO4 (centres undefined) | · | – | · | – | – | – | ·
COCCn1c(=NC(=O)c2ccc(S(=O)(=O)N3CCCc4ccccc43)cc2)sc2cc(S(C)(=O)=O)ccc21 | – | – | – | 84 | · | – | 32
C[C@@H]1Cn2cnc(C(=O)N[C@@H](C)c3ccccc3)c2C(=O)N1 | · | – | · | – | – | – | ·
CCOc1ccc(Cl)cc1-c1cc(C(=O)Nc2ccc(Br)cc2)[nH]n1 | · | – | · | – | – | – | ·
CCOC(=O)C1CCCN(C(=S)Nc2ccc(S(=O)(=O)N3CCOCC3)cc2)C1 (centres undefined) | – | – | · | – | – | – | ·
O=C(CSc1ccc([N+](=O)[O-])cc1)NCC1CCCCC1 | – | – | – | 55 | – | – | 62
COC(=O)C1=C(C(=O)OC)[C@@H]2N(Cc3ccccc3)c3ccccc3[C@@]23C[C@@H](C(=O)OC)N(C(=O)CC(C)C)C3=N1 | – | – | – | 77 | – | – | –
CC(C)CCSc1cc(NCCO)c([N+](=O)[O-])c2nonc12 | – | – | – | – | – | – | ·
Cc1cccc(C)c1N1CCN(C(c2ccnc3ccccc23)c2nnnn2-c2ccc3c(c2)OCCO3)CC1 (centres undefined) | · | · | · | 79 | · | – | –
CN(CCOc1ccccc1)CC(=O)Nc1ccc([N+](=O)[O-])cc1Cl | – | – | – | 60 | – | – | 39
O=C(NNC(=S)Nc1ccccc1)C1CCCCC1 | – | – | – | – | – | – | ·
O=C(OCC(=O)N1CCN(c2ccccc2)CC1)c1cccc([N+](=O)[O-])c1 | – | – | · | 54 | – | – | 57
O=C(Nc1ccc(Cl)cc1)c1csc(-c2ccccc2)n1 | – | – | – | 61 | · | – | 59
CCOC(=O)N1CC(C)N(CC(O)CN2CCOCC2)CC1C (centres undefined) | · | – | · | – | – | – | ·
O=C(NCC(c1ccco1)N1CCc2ccccc2C1)c1ccc([N+](=O)[O-])cc1 (centres undefined) | – | – | · | 60 | – | – | –
O=C(c1cc(COc2cccc(C(F)(F)F)c2)on1)N1C[C@@H]2CCC[C@H]1C2 | – | – | · | 56 | – | – | 24
CC(C)c1ccc(NC(=O)[C@@H]2CCC(=O)N2C2OC(=O)c3ccccc32)cc1 (some centres undefined) | – | – | · | – | · | – | ·
C=CCN1C(=O)/C(=C/c2ccc(OC(C)=O)c(OCC)c2[N+](=O)[O-])SC1=S | · | – | – | 75 | – | – | 46
Cc1ccc2c(c1)N(CC(=O)NCCCN1CCOCC1)C(=O)c1cccnc1O2 | – | – | · | – | – | – | ·
COc1ccc(/C=C\C(=O)NCC(=O)N/N=C/c2ccc(O)cc2O)cc1 | – | – | – | – | – | – | ·
Nc1ccc(C(=O)NNC(=O)C2COc3ccccc3O2)cc1[N+](=O)[O-] (centres undefined) | – | – | · | – | – | – | ·
